Compound activity from PubChem BioAssay.
Pf growth 48h – P. falciparum growth inhibition at 48 hours (one generation); P. falciparum luciferase growth in erythrocytes, 48 h; Potency, µM (series often up to 28.7 µM), usual class: inhibitors; 5.9% of 310,000 active
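In quantitative HTS format, infected erythrocytes bearing luciferase-reporter parasites were treated for a single generation at 37 C. Luminescence after adding detection reagent served as the growth measure.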
NS1 function inh – influenza NS1 inhibition | Potency, µM (series often up to 46.1 µM) | 0.4% of 270,000 active; calls by dose curve; further: actives are rising curves; nearly all actives have a fitted effect of over 50% in size
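A cell-based growth assay was used: compounds that relieve NS1-induced slow growth of budding yeast raise OD600. Assay medium was yeast nitrogen base with ammonium sulphate and -URA supplement, pH 6.0, with 2% galactose.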
Cycloheximide cs – affects cycloheximide protein synthesis inhibition readout, counter-screen. 12% of 300,000 active. max response, %. cell reporter, cycloheximide protein synthesis inhibition counterscreen. AID 2314; in the data active means max response mostly above about 13%, no sharp cut-off; inactive means mostly below about 14%; further: read at 38.3 µM for the half of the compounds with a filed dose
Pf growth 96h – P. falciparum growth inhibition at 96 hours. AID 504834. Potency, µM (titrated, usually from 28.7 µM), most hits filed as inhibitors. 6.9% of 320,000 active. P. falciparum luciferase reporter growth, 96 h
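Two parasite generations (96 h, 37 C, 5% CO2) of compound exposure in infected erythrocytes (0.05% parasitemia, 2% hematocrit). Luciferase-reporter P. falciparum; decreased luminescence indicates inhibited growth, aimed at apicoplast-acting delayed death.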
Shiga inhibitor – Shiga toxin inhibition. Vero cells, Shiga toxin protein synthesis inhibition reporter. inhibition, % at 38.7 µM. 9.2% of 290,000 active. AID 2315; in the data active means inhibition mostly above about 28%, no sharp cut-off; inactive means mostly below about 43%
A number is an active result; – = inactive; ? = inconclusive; · = no result given; [ ] = remark or other dose. This is a sample that favours compounds with a hit; in the whole collection about 21% have one here. Unless noted, the call rests on the fitted dose curve; in most records, active means well fitted inhibition curve with a large enough effect; inconclusive means small, poorly fitted or top-dose-only effect, or another doubt; inactive means no such curve, though single readings can be large or run the other way.

SMILES	Pf growth 48h	NS1 function inh	Cycloheximide cs	Pf growth 96h	Shiga inhibitor
O=C(NCc1ccco1)C(c1ccccc1F)N(CC1CCCO1)C(=O)Cn1nnc2ccccc21 (stereo unspecified)	–	–	–	–	–
Cc1ccnc(NC(=S)NC(=O)c2cccs2)c1	–	–	78	?	160
Cc1csc(NC(=O)c2cnccn2)n1	–	–	45.0	·	–
O=C(CSc1ncn[nH]1)Nc1ccccc1Sc1ccc(Cl)cc1	–	–	–	–	–
C#CCN1C(=O)S/C(=C/c2cc(C)n(CC)c2C)C1=O	–	–	73.7	–	102.6
CC1CCCC(NCC(=O)Nc2ccc(C(N)=O)cc2)C1C (stereo unspecified)	–	·	–	–	–
Brc1ccc(OCCOc2cccc3cccnc23)cc1	–	–	–	–	–
COc1ccc(Cl)cc1Nc1nc(C)cc(C)c1C(N)=O	–	–	–	–	–
Cc1ccc(NC(=O)C2C3C=CC4(O3)C2C(=O)N(CCCN2CCOCC2)C4C(=O)NC2CCCCC2)cc1Cl (stereo unspecified)	–	–	–	2.1µM	–
COc1cccc(NC(=O)c2cccc(OC)c2OC)c1	–	–	70	·	125
COc1ccc(NC(=S)NC(C)C(c2ccccc2)N2CCOCC2)cc1 (stereo unspecified)	?	·	–	14.7µM	–
COCC1CCN(C(=O)c2cc(COc3ccc4ncccc4c3)on2)CC1	–	–	–	?	–
COC(=O)c1cc(OC)c(OC)cc1NC(=O)CC1CCCCC1	10µM	–	–	–	–
CCCCCCCNC(=O)C1(CC2CC(c3ccc(Cl)cc3)=NO2)CCN(C(=O)c2cc(OCC)c(OCC)c(OCC)c2)CC1 (stereo unspecified)	1.17µM	?	–	0.329µM	–
CCn1ccnc1CN(C)Cc1cn[nH]c1-c1ccc(F)cc1F	–	–	–	12µM	–
CCN(CC)c1ccc(C(=O)NNC(=O)CCl)cc1	6.6µM	·	31	?	–
O=C(C[n+]1cc(-c2ccccc2)n2c1CCC2)Nc1nc(-c2ccccc2)cs1	?	–	–	?	–
CCOC(=O)/C(CCC[N+](C)(CC)CC)=N\O	–	–	–	?	–
Cc1oc(C(=O)O)cc1CSCc1cc(C(=O)O)c(C)o1	–	?	12	–	–
CC(C)Oc1ccc(CNC(=O)c2ccc3c(c2)N(C)CCS3)cc1	–	–	35.1	–	53.8
CCOc1ccc(NC(=O)c2sc3nc(N4CCOCC4)c4c(c3c2N)CCCC4)cc1	?	–	–	13µM	–
Cc1c(C(=O)NC2CCC(C)CC2)oc2ccccc12 (stereo unspecified)	–	–	46	–	61
CCNc1c(NC(=O)C2CCC(C)CC2)c(=O)oc2ccccc12 (stereo unspecified)	?	–	–	–	–
Cc1c(C(=O)O)nn(-c2cccc(C(F)(F)F)c2)c(=O)c1C#N	–	–	–	?	–
CCC(C)(C)NC(=O)C(c1ccco1)N(C(=O)Cn1nnc2ccccc21)c1ccc2c(c1)OCO2 (stereo unspecified)	?	–	–	7.38µM	–
SMILES	Pf growth 48h	NS1 function inh	Cycloheximide cs	Pf growth 96h	Shiga inhibitor
CN(Cc1cccs1)C(=O)Cn1cnc2ccccc2c1=O	–	–	–	–	–
CC(=O)C1=C(O)C(=O)N(c2ccc(Br)cn2)C1c1ccc(Br)cc1 (stereo unspecified)	–	–	21	–	93
CCOC(=O)CNC(=O)CSc1nc2cccnc2n1C1CCCCC1	–	–	–	9.28µM	–
CCCCN(C(=O)CSc1nnc(-c2ccccc2OC)n1C)c1c(N)n(Cc2ccccc2)c(=O)[nH]c1=O	–	–	–	?	–
CCN(CC)C1CCN(Cc2cn[nH]c2-c2ccc(OC)c(F)c2)C1 (stereo unspecified)	–	–	–	2.1µM	–
COc1ccccc1CNC(=O)CN1C(=O)NC(C)(c2ccc(C)cc2)C1=O (stereo unspecified)	–	–	–	–	–
COc1cccc(CSc2nnc(-c3ccncc3)n2C)c1	–	–	–	–	–
CCOC(=O)N1CCN(CC(=O)Nc2ccc(Oc3ccccc3)cc2)CC1	7.4µM	–	–	·	–
CC(C)Nc1nc(NC(C)(C)C)nc(Oc2ccc(=O)n(-c3ccccc3)n2)n1	?	?	–	·	–
O=C(/C=C/c1ccc(F)cc1)c1ccc(N2CCOCC2)cc1	–	–	–	–	–
O=C(Nc1ccc(F)cc1)c1cccc2ccccc12	–	–	24	–	–
CCOC(=O)C1CCCN(C(=O)c2ccc(C)c(NC(=O)C3=C(C)OCCS3)c2)C1 (stereo unspecified)	–	–	–	–	–
CC[C@H](C)[C@H](NC(=O)[C@H](CC(=O)O)NC(=O)[C@H](CC(C)C)NC(=O)[C@H](NC(C)=O)C(c1ccccc1)c1ccccc1)C(=O)N[C@H](C(=O)N[C@@H](Cc1c[nH]c2ccccc12)C(=O)O)[C@@H](C)CC	·	·	–	·	–
COc1cccc(OCc2cc(C(=O)N3CCN(c4ccccc4O)CC3)no2)c1	–	–	49.9	?	106.5
Cc1cccc(NC(=O)C2COc3ccccc3O2)n1 (stereo unspecified)	?	–	47.3	–	54.9
